Mdm2-MdmX inh: inhibitors of human Mdm2/MdmX interaction. O15151+Q00987. SaOS-2 split-luciferase Mdm2/MdmX complementation, luminescence. inhibition, % at 8 µM. actives 3% (n = 330,000);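 active = inhibition of at least 50% at 8 µM in the primary screen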
PAX8 reporter: PAX8 transcriptional activity inhibition; actives 1.2% (n = 360,000); AID 652154; RMG-I TPO-luciferase reporter, SteadyGlo, 24 h; inhibition, % at 12.6 µM;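 active = mean replicate inhibition at least 60% with every replicate also reaching 60%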;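 also: luciferase light reporting Pax8 driven TPO promoter activity; plate controls were median of neutral control wells for no effect and mitoxantrone controls for full effect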
CSC inhib: cancer stem cell inhibition. inhibition, % at 7.5 µM. actives 1.1% (n = 300,000). cancer stem cell-like cells viability, luminescence; in the data active = inhibition above about 75%; tested in HMLE shEcad cells
Shn3 3UTR inh: Schnurri-3 reporter inhibition in Clone20 osteoblasts; Clone20 osteoblast Shn3 3'UTR firefly luciferase, 24 h; inhibition, % at 12.5 µM; actives 0.52% (n = 360,000); AID 588674;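 active = mean inhibition of at least 75% with every replicate also reaching 75%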;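 also: 0% = median of neutral control wells and 100% = pilot-screen positive control compound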
Gli-Sufu block: Gli-Sufu pathway antagonism | Sufu-KO-LIGHT fibroblasts, Gli luciferase reporter luminescence | inhibition, % at 5 µM | actives 0.74% (n = 340,000);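 active = inhibition above about 55%, limit read from the data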;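 also: 0% = DMSO-treated cells and 100% = wells with medium but no cells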
Beta cell apopt: beta cell apoptosis inhibition; actives 0.8% (n = 300,000); protection from apoptosis, % (concentration not given with the values); INS-1E cytokine-induced death, ATP luminescence, 48 h; percent of positive-control rescue, neutral wells zero;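 active = Every replicate reaches about 75%, or at least half do and their mean reaches it too, limit read from the data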;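 also: 0% = cytokine-treated negative control wells and 100% = positive control rescue; higher means more ATP so stronger rescue from cytokine killing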
Mdm2 MdmX conf: human Mdm2/MdmX binding inhibition, confirmed; shares compounds with Mdm2-MdmX inh; luminescent assay; AID 489028; actives 55% (n = 10,000); inhibition, % at 8 µM; in the data active = inhibition above about 40%
Full FLuc ctr: inhibits full-length luciferase, flagging false Mdm2/MdmX hits. SaOS-2 full-length luciferase counterscreen, luminescence. actives 77% (n = 6,200). shares compounds with Mdm2-MdmX inh. inhibition, % at 8 µM;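 active = mean inhibition at 8 µM reaching about 37%, which flags the compound as non-specific, limit read from the data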;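 also: p53-null SaOS-2 cells with luciferase driven by a doxycycline-inducible promoter; compound on cells about two nights before reading with doxycycline added after day one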
The depositor's hits bear a star; ? = inconclusive; . = not tested or not shown. Hits are enriched below; roughly 4% of the tested compounds scored in any of these assays.

SMILES | Mdm2-MdmX inh | PAX8 reporter | CSC inhib | Shn3 3UTR inh | Gli-Sufu block | Beta cell apopt | Mdm2 MdmX conf | Full FLuc ctr
CCN1CCN(c2ccc(S(=O)(=O)N3CCCCC3)cc2NC(=O)Cc2ccc(Cl)c(Cl)c2)CC1 | 64* | . | -3 | -2 | 15 | 14 | 38 | 80*
C[C@@H]1CN([C@@H](C)CO)S(=O)(=O)c2ccc(C#Cc3cccc(F)c3)cc2O[C@@H]1CN(C)C(=O)NC1CCCCC1 | . | 14 | . | . | . | . | . | .
O=C(c1ccc(Br)s1)N1CCN(c2ccccn2)CC1 | -18 | . | 10 | -3 | -9 | 8 | . | .
C[C@H](CO)N1C[C@H](C)[C@H](CN(C)C(=O)c2ccncc2)OCCCC[C@H](C)Oc2ccc(NC(=O)CCC(F)(F)F)cc2C1=O | . | -7 | . | . | . | . | . | .
CC(C)OCc1c(C(=O)OC/C(O)=C(\C#N)c2nc3ccccc3[nH]2)oc2ccccc12 | 57* | 11 | -2 | 11 | -3 | 4 | -5 | .
COC(=O)c1ccc(-n2c(C)cc(C(=O)CCl)c2C)cc1 | 94* | 19 | 52 | 33 | 2 | 5 | 62* | 58*
O=C1CNC[C@@H]2[C@@H](c3ccc(C#Cc4cccnc4)cc3)[C@@H](CO)N12 | . | -78 | . | . | . | . | . | .
COc1cccc2sc(N(CCCN(C)C)C(=O)c3ccc(S(=O)(=O)N4CCc5ccccc5C4)cc3)nc12 | 62* | 19 | -1 | 15 | 11 | 1 | 23 | .
O=C(C[C@H]1C[C@H]2c3cc(NC(=O)CC4CC4)ccc3O[C@H]2[C@H](CO)O1)NCCc1ccccc1 | . | 5 | . | . | . | . | . | .
CC[C@H]1CC2CN3CCc4c([nH]c5c([C@H]6C[C@H]7[C@H](CC)CN(C)[C@@H](Cc8c6[nH]c6ccccc86)[C@H]7C(=O)OC)c(OC)ccc45)C(C(=O)OC)(C2)C13 | 93* | . | 103* | . | . | 49 | 83* | 37*
CCc1ccc(/C=N/NC(=O)c2cc(-c3ccncc3)nc3ccccc23)s1 | 52* | -12 | 2 | 21 | 22 | . | 62* | 80*
C[C@H]1CN([C@@H](C)CO)C(=O)Cc2cc(NC(=O)Nc3ccc4c(c3)OCO4)ccc2O[C@H]1CN(C)Cc1ccc(Cl)c(Cl)c1 | . | 6 | . | . | . | . | . | .
O=C(C[C@@H]1C[C@@H]2c3cc(NC(=O)C4CCOCC4)ccc3O[C@@H]2[C@H](CO)O1)NCc1ccccc1F | . | -4 | . | . | . | . | . | .
Cc1cccc(NC(=O)c2nc[nH]c2C(=O)NC2CCN(C(=O)OC(C)(C)C)CC2)c1 | 55* | 12 | ? | -2 | -12 | 3 | 26 | .
C[C@@H]1CN([C@@H](C)CO)C(=O)c2c(c3ccccc3n2C)-c2ccccc2CO[C@H]1CN(C)S(=O)(=O)Cc1ccccc1 | . | 23 | . | . | . | . | . | .
O=C(/C(=C/c1ccc(Cl)cc1)c1nc2ccccc2[nH]1)c1cccs1 | 81* | . | 93* | 88* | -15 | 126* | 100* | 51*
CCOC(=O)c1[nH]c2ccc(OC)cc2c1NC(=S)N1CCN(c2ccccc2)CC1 | 8 | -20 | 3 | -23 | 6 | 1 | . | .
COCC(=O)Nc1ccc2c(c1)C(=O)N(C)C[C@@H](OC)[C@@H](C)CN[C@@H](C)CO2 | . | 8 | . | . | . | . | . | .
N#CCCn1c(-c2nonc2NC(=O)c2ccccc2Cl)nc2ccccc21 | 20 | . | -14 | 15 | 17 | 21 | . | .
O=C(Nc1ccc(Nc2ccncc2)cc1)c1ccc([N+](=O)[O-])cc1 | 100* | 33 | 29 | 48 | 2 | 22 | 36 | 13
CCCC(O)(CCC)C(=O)NN(C(=O)CCl)c1ccccc1 | 58* | -7 | 7 | 2 | 2 | 21 | 23 | .
C[C@H](CO)N1C[C@H](C)[C@@H](CN(C)S(=O)(=O)c2cn(C)cn2)Oc2ccc(NS(=O)(=O)c3ccc(F)cc3)cc2C1=O | . | 11 | . | . | . | . | . | .
c1ccc(CNC2=NCCCCC2)cc1 | 10 | . | -2 | -4 | 6 | 0 | . | .
CCCCCc1ccc(-c2ccc(/C=C/C(=O)O)cc2)nc1 | 2 | -76 | 9 | 21 | -3 | -3 | . | .
